# According to PubChem BioAssay (EPA / NIEHS):
# Activity calls are given as the source filed them. How the source made its calls: active means hit-call score of the fitted dose curve at least 0.9, where 1 is the maximum; inactive means score below 0.9.
# Key:
# [1] = APR_HepG2_NuclearSize_24hr: Apredica 24-hour HepG2 Assay for Nuclear Size (AID 2282907); conditions: high-content imaging, actives raise or lower the signal
# Outline: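 Nuclear size is measured by fluorescence high-content imaging of Hoechst-labelled HepG2 nuclei after 24 hr of treatment (0.39–200 uM, 0.5% DMSO). Cells are fixed in 3.7% formaldehyde before staining, and DMSO serves as the baseline for bidirectional curve fitting.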
# [2] = APR_HepG2_CellLoss_24hr: Apredica 24-hour HepG2 Assay for Cell Loss (AID 2282908); conditions: high-content imaging;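 on AC50: fit in both directions so a hit may be cell loss or gain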
# Outline: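 Nuclear count serves as the viability measure: treated cells are fixed, permeabilized and labelled with Hoechst 33342, and six images per well are analysed to identify valid nuclei. Doses span 0.39–200 uM, and activity in either direction is scored against DMSO.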
# [3] = APR_HepG2_MicrotubuleCSK_24hr: Apredica 24-hour HepG2 Assay for Microtubule CSK Stabilty (AID 2282909); conditions: HepG2 microtubule cytoskeleton imaging, actives raise or lower the signal
# Outline: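 Compounds were applied to HepG2 cells for 24 hours across 0.39–200 uM in duplicate, with final DMSO at 0.5% v/v. Fixed, permeabilized cells were labeled for alpha-tubulin and nuclei, and tubulin fluorescence was quantified by imaging, fitted bidirectionally against DMSO.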
# [4] = APR_HepG2_MitoticArrest_24hr: Apredica 24-hour HepG2 Assay for Mitotic Arrest (AID 2282910); conditions: high-content imaging, actives raise or lower the signal
# Outline: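 HepG2, 24 hr dosing, 0.39–200 uM, 0.5% DMSO final. Formaldehyde-fixed, Triton-permeabilised, anti-phospho-histone H3 plus Hoechst. ArrayScan imaging at 20x; bidirectional fit vs DMSO baseline.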
# [5] = APR_HepG2_MitoMembPot_24hr: Apredica 24-hour HepG2 Assay for Mitochondrial Membrane Potential (AID 2282911); conditions: imaging, actives raise or lower the signal
# Outline: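 Human hepatoma HepG2 cultures received ten compound concentrations up to 200 uM for 24 hr. Membrane-potential dye signal, captured by automated fluorescence microscopy, was scored for gain or loss against DMSO controls.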
# [6] = APR_HepG2_MitoMass_24hr: Apredica 24-hour HepG2 Assay for Mitochondrial Mass (AID 2282912); conditions: high-content imaging, actives raise or lower the signal
# Outline: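 After 24 hr of treatment at 0.39 to 200 uM, HepG2 cells take up 250 nM MitoTracker Red CMXRos for 30 min and are then fixed with 3.7% formaldehyde. Per-well images are quantified, and any change in either direction is scored against solvent.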
# [7] = APR_HepG2_p53Act_24hr: Apredica 24-hour HepG2 Assay for p53 Activation (AID 2282913); conditions: high-content imaging, actives raise or lower the signal;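 further: p53 protein immunofluorescence averaged per cell in HepG2 with Hoechst nuclei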
# Outline: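 Automated fluorescence imaging quantifies p53 immunostaining in HepG2 cells after a 24 hr exposure (0.39–200 uM, duplicate, 0.5% DMSO). Nuclei are located by Hoechst 33342 staining.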
# [8] = APR_HepG2_CellLoss_72hr: Apredica 72-hour HepG2 Assay for Cell Loss (AID 2282915); conditions: high-content imaging
# Outline: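 HepG2 cells exposed 72 h to compound at 0.39–200 uM (10 concentrations, duplicate) in 0.5% DMSO. Fixed with 3.7% formaldehyde and Hoechst 33342-stained. Imaged at 20x; nuclear count gives cell number, fitted bidirectionally versus DMSO.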
# [9] = APR_HepG2_P-H2AX_72hr: Apredica 72-hour HepG2 Assay for H2AX Phosphorylation (AID 2282916); conditions: imaging, actives raise or lower the signal;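 further: phospho-histone H2A.x immunostain intensity per cell marking DNA damage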
# Outline: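 Human hepatoma HepG2 cells are dosed across ten concentrations (0.39 to 200 uM, 0.5% v/v DMSO) and incubated 72 hr. Phospho-histone H2A.x is then detected by antibody staining alongside c-Jun and Hoechst, and quantified by automated fluorescence imaging.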
# [10] = APR_HepG2_MitoMembPot_72hr: Apredica 72-hour HepG2 Assay for Mitochondrial Membrane Potential (AID 2282917); conditions: imaging, actives raise or lower the signal
# Outline: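 HepG2 cells dosed 72 hr with compound at 0.39–200 uM in duplicate, 0.5% v/v DMSO final. Mitochondria stained with 250 nM MitoTracker Red CMXRos for 30 min before formaldehyde fixation, imaged by high-content fluorescence; bidirectional fit versus DMSO.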
# [11] = APR_HepG2_MitoticArrest_72hr: Apredica 72-hour HepG2 Assay for Mitotic Arrest (AID 2282918); conditions: high-content imaging, actives raise or lower the signal
# Outline: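 Mitotic arrest in HepG2 is scored from phospho-histone H3 staining after 72 hr dosing across 0.39–200 uM, with DMSO at 0.5% v/v. Nuclei are identified by Hoechst 33342 and fluorescence intensity is quantified per cell.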
# [12] = APR_HepG2_MicrotubuleCSK_72hr: Apredica 72-hour HepG2 Assay for Microtubule CSK Stabilty (AID 2282919); conditions: HepG2 microtubule cytoskeleton, high-content imaging, actives raise or lower the signal
# Outline: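 HepG2, 72 hr cmpd exposure, 0.39–200 uM (10 pts, duplicate), 0.5% DMSO. 3.7% formaldehyde fix, 0.5% Triton perm, anti-alpha-tubulin/Cy5 plus Hoechst. HCS fluorescence intensity; bidirectional fit vs DMSO baseline; taxol as positive control.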
# [13] = APR_HepG2_P-H2AX_24hr: Apredica 24-hour HepG2 Assay for H2AX Phosphorylation (AID 2282920); conditions: high-content imaging, actives raise or lower the signal
# Outline: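 Signal comes from a FITC-labeled secondary detecting phospho-histone H2A.x in fixed HepG2 cells, quantified by automated imaging at 20x. Dosing ran 24 hr across 0.39–200 uM with 0.5% v/v DMSO.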
# [14] = APR_HepG2_StressKinase_72hr: Apredica 72-hour HepG2 Assay for Stress Kinase (AID 2282921); conditions: HepG2 stress kinase (phospho-c-Jun) imaging, actives raise or lower the signal
# Outline: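 After a 72 h compound treatment spanning 0.39 to 200 uM, formaldehyde-fixed cells are labelled for phosphorylated c-Jun and nuclei, imaged by automated fluorescence microscopy, and activity is fitted in both directions relative to DMSO controls.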
# [15] = APR_HepG2_StressKinase_24hr: Apredica 24-hour HepG2 Assay for Stress Kinase (AID 2282922); conditions: HepG2 stress kinase (phospho-c-Jun) imaging, actives raise or lower the signal
# Outline: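 Read-out: phospho-c-Jun immunofluorescence (Cy3 secondary) quantified by high-content imaging at 20x, nuclei defined by Hoechst 33342. Human HepG2 liver cells dosed 24 hr, 0.39–200 uM, DMSO 0.5% v/v; gain or loss of signal fitted relative to DMSO.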
# [16] = APR_HepG2_p53Act_72hr: Apredica 72-hour HepG2 Assay for p53 Activation (AID 2282923); conditions: high-content imaging, actives raise or lower the signal;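 further: average cellular p53 protein immunofluorescence intensity in HepG2 cells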
# Outline: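 Imaging-based endpoint: after 72 hr compound exposure (up to 200 uM, 0.5% DMSO), fixed and permeabilized monolayers were labelled with anti-p53 antibody and imaged; signal change in either direction was fitted relative to DMSO controls.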
# [17] = APR_HepG2_MitoMass_72hr: Apredica 72-hour HepG2 Assay for Mitochondrial Mass (AID 2282924); conditions: high-content imaging, actives raise or lower the signal;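 further: MitoTracker Red CMXRos stain intensity per cell imaged as mitochondrial mass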
# Outline: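 Read-out: MitoTracker Red fluorescence intensity from automated imaging (20x, six fields per well) in human HepG2 liver cells. Dosing ran 72 hr, 0.39–200 uM, 0.5% DMSO; bidirectional curve fitting versus DMSO baseline.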
# [18] = APR_HepG2_NuclearSize_72hr: Apredica 72-hour HepG2 Assay for Nuclear Size (AID 2282925); conditions: high-content imaging, actives raise or lower the signal
# Outline: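 Read-out: nuclear diameter from Hoechst 33342 images (ArrayScan, 20x, six fields/well), via cell-cycle image analysis. HepG2 were dosed 0.39–200 uM for 72 hr in 0.5% DMSO. Bidirectional fit relative to DMSO.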
# [19] = APR_HepG2_CellCycleArrest_72hr: Apredica 72-hour HepG2 Assay for Cell Cycle Arrest (AID 2282914); conditions: high-content imaging, actives raise or lower the signal
# Outline: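 Cell cycle arrest in HepG2 was scored from nuclear DNA content after 72 hr compound treatment (0.39–200 uM). Activity, either gain or loss, was fitted against the DMSO baseline.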
smiles,measurement,setting,value
C1=Cc2cccc3cccc1c23,outcome,[1],inactive
same,outcome,[2],inactive
same,outcome,[3],inactive
same,outcome,[4],inactive
same,outcome,[5],inactive
same,outcome,[6],inactive
same,outcome,[7],inactive
same,outcome,[8],inactive
same,outcome,[9],inactive
same,outcome,[10],inactive
same,outcome,[11],inactive
same,outcome,[12],inactive
same,outcome,[13],inactive
same,outcome,[14],inactive
same,outcome,[15],inactive
same,outcome,[16],inactive
same,outcome,[17],inactive
same,outcome,[18],inactive
Oc1ccccc1Cl,outcome,[1],inactive
same,outcome,[2],inactive
same,outcome,[3],inactive
same,outcome,[4],inactive
same,outcome,[5],inactive
same,outcome,[6],inactive
same,outcome,[7],inactive
same,outcome,[8],inactive
same,outcome,[9],inactive
same,outcome,[10],inactive
same,outcome,[11],inactive
same,outcome,[12],inactive
same,outcome,[13],inactive
same,outcome,[14],inactive
same,outcome,[15],inactive
same,outcome,[16],inactive
same,outcome,[17],inactive
same,outcome,[18],inactive
ClC1=C(Cl)[C@]2(Cl)[C@H]3[C@H]([C@@H]4C=C[C@H]3C4)[C@@]1(Cl)C2(Cl)Cl,AC50,[1],53.8 µM (active)
same,AC50,[2],46.5 µM (active)
same,outcome,[3],inactive
same,AC50,[4],25.4 µM (active)
same,outcome,[5],inactive
same,AC50,[6],48.1 µM (active)
same,AC50,[7],49.7 µM (active)
same,AC50,[19],16.2 µM (active)
same,AC50,[8],36.7 µM (active)
same,AC50,[9],42.6 µM (active)
same,outcome,[10],inactive
same,AC50,[11],32.9 µM (active)
same,outcome,[12],inactive
same,AC50,[13],50.7 µM (active)
same,AC50,[14],53.4 µM (active)
same,outcome,[15],inactive
same,AC50,[16],45.3 µM (active)
same,outcome,[17],inactive
same,outcome,[18],inactive
Clc1ccccc1Cl,outcome,[1],inactive
same,outcome,[2],inactive
same,outcome,[3],inactive
same,outcome,[4],inactive
same,outcome,[5],inactive
same,outcome,[6],inactive
same,outcome,[8],inactive
same,outcome,[9],inactive
same,outcome,[10],inactive
same,outcome,[11],inactive
same,outcome,[12],inactive
same,outcome,[13],inactive
same,outcome,[14],inactive
same,outcome,[15],inactive
same,outcome,[17],inactive
same,outcome,[18],inactive
CCCCCCCCOC(=O)c1ccc(C(=O)OCCCCCCCC)c(C(=O)OCCCCCCCC)c1,outcome,[1],inactive
same,outcome,[2],inactive
same,outcome,[3],inactive
same,outcome,[4],inactive
same,outcome,[5],inactive
same,outcome,[6],inactive
same,outcome,[7],inactive
same,outcome,[19],inactive
same,outcome,[8],inactive
same,outcome,[9],inactive
same,outcome,[10],inactive
same,outcome,[11],inactive
same,outcome,[12],inactive
same,outcome,[13],inactive
same,outcome,[14],inactive
same,outcome,[15],inactive
same,outcome,[16],inactive
same,outcome,[17],inactive
same,outcome,[18],inactive
O=C(Oc1ccc(Br)cc1)N1CCN2CCC1CC2,outcome,[1],inactive
same,outcome,[2],inactive
same,outcome,[3],inactive
same,outcome,[4],inactive
same,outcome,[5],inactive
same,outcome,[6],inactive
same,outcome,[7],inactive
same,AC50,[8],80.8 µM (active)
same,AC50,[9],101 µM (active)
same,outcome,[10],inactive
same,AC50,[11],106 µM (active)
same,outcome,[12],inactive
same,outcome,[13],inactive
same,outcome,[14],inactive
same,outcome,[15],inactive
same,AC50,[16],103 µM (active)
same,outcome,[17],inactive
same,outcome,[18],inactive
CCCCCCCCCCCCCN1CC(C)OC(C)C1 (stereo not given),AC50,[1],105 µM (active)
same,AC50,[2],91.8 µM (active)
same,AC50,[3],166 µM (active)
same,AC50,[4],97.6 µM (active)
same,outcome,[5],inactive
same,AC50,[6],189 µM (active)
same,AC50,[7],66.8 µM (active)
same,AC50,[8],78.9 µM (active)
same,outcome,[9],inactive
same,outcome,[10],inactive
same,outcome,[11],inactive
same,outcome,[12],inactive
same,AC50,[13],76.6 µM (active)
same,outcome,[14],inactive
same,outcome,[15],inactive
same,outcome,[16],inactive
same,outcome,[17],inactive
same,outcome,[18],inactive
c1ccc(C2CO2)cc1 (stereo not given),outcome,[1],inactive
same,outcome,[2],inactive
same,outcome,[3],inactive
same,outcome,[4],inactive
same,outcome,[5],inactive
same,outcome,[6],inactive
same,outcome,[7],inactive
same,outcome,[19],inactive
same,outcome,[8],inactive
same,outcome,[9],inactive
same,outcome,[10],inactive
same,outcome,[11],inactive
same,outcome,[12],inactive
same,outcome,[13],inactive
same,outcome,[14],inactive
same,outcome,[15],inactive
same,outcome,[16],inactive
same,outcome,[17],inactive
same,outcome,[18],inactive
